Results on 36 compounds are retold here after ChEMBL document CHEMBL3433997, “St. Jude Leishmania screening dataset” (2016).

Common to all, as to assay type: functional
Test [1] concerns the target Solute carrier family 2, facilitated glucose transporter member 1 (Homo sapiens) (UniProt P11166). Put plainly: ST_JUDE_LEISH: Cytotoxicity at 2uM final concentration against transgenic Leishmania Mexicana promastigotes LmGLUT1 that are glucose transport deficient and complemented with the human glucose transporter GLUT1. Activity is measured by DNA content using SYBR green in vitro.

The target in test [2] is Hexose transporter 1 (Plasmodium falciparum) (UniProt O97467). Put plainly: ST_JUDE_LEISH: Cytotoxicity at 2uM final concentration against transgenic Leishmania Mexicana promastigotes LmPfHT that are glucose transport deficient and complemented with the Plasmodium falciparum hexose transporter. Activity is measured by DNA content using SYBR green in vitro.
Test [3] addresses Glucose transporter (Leishmania mexicana) (UniProt O61059). Briefly: ST_JUDE_LEISH: Cytotoxicity at 2uM final concentration against transgenic Leishmania Mexicana promastigotes LmGT2 that are glucose transport deficient and complemented with the L. Mexicana glucose transporter 2. Activity is measured by DNA content using SYBR green in vitro.

Sequence of Solute carrier family 2, facilitated glucose transporter member 1 (Homo sapiens) (P11166 whole entry): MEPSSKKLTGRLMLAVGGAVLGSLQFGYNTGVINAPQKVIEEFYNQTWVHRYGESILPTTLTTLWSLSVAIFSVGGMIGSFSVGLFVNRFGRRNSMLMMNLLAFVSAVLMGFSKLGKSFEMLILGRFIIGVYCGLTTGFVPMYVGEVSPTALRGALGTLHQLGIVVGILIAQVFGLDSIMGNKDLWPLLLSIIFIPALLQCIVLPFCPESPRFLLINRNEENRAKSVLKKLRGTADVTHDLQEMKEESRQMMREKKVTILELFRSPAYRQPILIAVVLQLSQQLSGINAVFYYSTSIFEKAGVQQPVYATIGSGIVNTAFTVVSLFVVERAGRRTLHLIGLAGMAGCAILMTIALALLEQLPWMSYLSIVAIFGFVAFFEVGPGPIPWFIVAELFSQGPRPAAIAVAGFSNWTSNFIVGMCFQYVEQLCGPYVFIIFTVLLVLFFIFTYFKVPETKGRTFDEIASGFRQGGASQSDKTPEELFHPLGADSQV

Consider `c1ccc(Oc2cccc(Nc3ccnc4ccccc34)c2)cc1`, for which the inhibition in test [1] stood at 8.44%; in test [2], 10.4%; in test [3], 3.97%.

With `Cn1cncc1C(=O)Nc1cccc(-c2ccc(-c3nc4ccccc4[nH]3)s2)c1`, the inhibition turned out to be 3.45% in test [1], 2.88% in test [2] and 4.94% in test [3].

As to `O=C(Nc1cccc(Cl)c1)c1cc2ccccc2cc1O`, the inhibition in test [1] stood at 2.74%; in test [2], 3.05%; in test [3] it was 2.04%.

As to `Cc1[nH]c(C)c(-c2ccc(OCc3cc(F)cc(F)c3)nc2)c(=O)c1Br`, the inhibition in test [1] amounted to 3.26%; in test [2], 5.62%; in test [3], 0.58%.

With `O=C(NC1CCN(Cc2ccccc2)CC1)c1cc(-c2ccncc2)c(-c2ccc(Cl)c(O)c2)o1`, the inhibition is 2.8% in test [1], 1.63% in test [2] and 0.77% in test [3].

On to `CN1CCCC1CCNCc1cccc(-c2cnc(N(C)C3CCCCC3)nc2)c1` (stereo not drawn), for which the inhibition in test [1] was 102%; in test [2], 102%; in test [3] it was 101%.

For `CN(C)CCOc1cc(NC(=O)Nc2ccc3c(c2)CCCC3=O)ccc1I`, the inhibition in test [1] is 5.03%; in test [2], 7.25%; in test [3] it was 4.5%.

Regarding `COc1ccc2nccc([C@@H](O)CN3CCC(NC(=O)C(c4cc5ccccc5s4)N4CC(C)OC(C)C4)CC3)c2c1` (stereo partly drawn), the inhibition in test [1] was 4.19%; in test [2], 2.81%; in test [3] it was 3.57%.

As for `O=C(Nc1cccc(-c2cccc(-c3nc4cc(F)ccc4[nH]3)c2)c1)c1csnn1`, the figures for the inhibition in test [1], in test [2] and in test [3] were 6.12%, 4.57% and 1.83%, respectively.

For the compound `CC1(CCCCN2CCC(Oc3ccc(F)cc3F)CC2)C(=O)Nc2ccccc21` (stereo not drawn), the inhibition in test [1] worked out at 3.9%; in test [2], 3.15%; in test [3], 5.35%.

With `O=C(c1ccc(F)cc1)N1CCOC(CCN2CCC(c3ccccc3)CC2)(c2ccc(Cl)c(Cl)c2)C1` (stereo not drawn), the inhibition in test [1] was determined as 0.53%; in test [2], 1.42%; in test [3], 5.2%.

As to `Cc1ncc(CN2CCC(C(=O)Nc3ccc(-c4nc5ccccc5o4)cc3)CC2)s1`, the inhibition in test [1] was -2.13%; in test [2], -3.66%; in test [3] it was -0.97%.

In the case of `O=C(NCC1CCC(CNCCCc2ccccc2)CC1)c1cc(Cl)cc(Cl)c1` (stereo not drawn), the figures for the inhibition in test [1], in test [2] and in test [3] were 1.46%, 0.53% and 1.72%, respectively.

In the case of `CCCC(C)Nc1nc(C)cc(N[C@@H](Cc2ccccc2)C(=O)NCCc2ccccc2)n1` (stereo partly drawn), the inhibition in test [1] was 2.61%; in test [2], 3.38%; in test [3], -0.17%.

Take `CS(=O)(=O)Cc1ccc(Nc2nccc(N3CCCc4cc(NC(=O)Nc5cccc(C(F)(F)F)c5)ccc43)n2)cc1`: the results for the inhibition in test [1], in test [2] and in test [3] were 9.54%, 15.9% and 2.08%, respectively.

Take `COc1ccc(CN(C)C(=O)CCNS(=O)(=O)c2ccc3c(c2)OCCCO3)cc1F`: the inhibition in test [1] amounted to 5.25%; in test [2], 6.84%; in test [3] it was 7.12%.

Turning to `CCCCCCN1CCCN(Cc2ccc(C(=O)Nc3ccc(C(C)(C)C)cc3)cc2)CC1`, the inhibition was determined as 4.82% in test [1], 1.84% in test [2] and 5.5% in test [3].

For the compound `CCn1c(-c2ccccc2)cc2nnc3ccccc3c21`, the inhibition in test [1] amounted to 6.68%; in test [2], 5.32%; in test [3], 5.02%.

As for `COc1ccc2nccc([C@@H](O)CN3CCC(NCc4cc5cc(OC(F)(F)F)ccc5[nH]4)CC3)c2c1`, the inhibition in test [1] was 9.94%; in test [2], 10.4%; in test [3], 3.79%.

As for `CCOC(=O)C1=C(C)NC(Cn2ccnc2)=C(C(=O)OCC)C1c1ccc(C(C)(C)C)cc1` (stereo not drawn), the inhibition amounted to 2.7% in test [1], 2.73% in test [2] and 2.07% in test [3].

Turning to `COc1cc2nc(N(C)CC3COc4ccccc4O3)nc(N)c2cc1OC` (stereo not drawn), the inhibition in test [1] was 3.64%; in test [2], 1.69%; in test [3], -0.97%.

For the compound `O=C(Nc1ccc(-c2cccc(-c3nc4ccccc4[nH]3)c2)cc1)Nc1ccsc1`, the inhibition in test [1] was -0.72%; in test [2] it was 4.27%; in test [3] it was -0.62%.

As for `COc1ccc(Cl)cc1N1CCN(CCCNC(=O)c2ccc(-c3nc4cc(Cl)c(C)cc4[nH]3)s2)CC1`, the inhibition in test [1] worked out at 4.06%; in test [2], 1.78%; in test [3], 1.42%.

In the case of `COc1ccc(O)c(C(=O)c2cnc3c(c2)c(-c2ccc(F)cc2)c(C#N)c(=O)n3C)c1`, the inhibition in test [1] is 8.74%; in test [2], 6.89%; in test [3], 4.94%.

On to `CC(=O)Nc1cccc(C(=O)Nc2ccc(-c3cccc(-c4nc5cc(C(F)(F)F)ccc5[nH]4)c3)cc2)c1`, for which the inhibition in test [1] is 2.13%; in test [2], 0.32%; in test [3] it was -0.69%.

As to `CCOc1ccc(C(=O)Nc2nonc2-c2ccc(OC)c(OC)c2)cc1`, the inhibition was -0.49% in test [1], 1.82% in test [2] and 0.47% in test [3].

Turning to `O=C(Nc1cccc(-c2cc(-c3c(Cl)cccc3Cl)no2)c1)c1cnc2ccccc2c1`, the inhibition is 11.8% in test [1], 9.35% in test [2] and 6.2% in test [3].

As for `CCc1cn2c3c(cc(C(=O)N[C@@H](Cc4ccccc4)[C@H](O)CNC4CCOCC4)cc13)N(CC(F)(F)F)S(=O)(=O)CC2`, the inhibition turned out to be 2.22% in test [1], 2.72% in test [2] and 0.88% in test [3].

As for `O=C(NCCCN1CCC(N2CCCCC2)CC1)c1ccc(N2CCOc3ccccc32)s1`, the inhibition is 1.25% in test [1], 0.98% in test [2] and 3.19% in test [3].

For `CC(C)Nc1nc(NC2CCCCC2)nc(N2CCCCCCC2)n1`, the inhibition is 19.3% in test [1], 17.4% in test [2] and 11.6% in test [3].

In the case of `COc1ccc2nccc([C@@H](O)CN3CCC(NC(=O)c4ccc(Cl)c([N+](=O)[O-])c4)CC3)c2c1`, the inhibition worked out at 13.3% in test [1], 8.44% in test [2] and 0% in test [3].

On to `CN(C)S(=O)(=O)c1ccc(Nc2nc(NCCC3C=NC=N3)nc3cc[nH]c(=O)c23)cc1` (stereo not drawn), for which the inhibition was determined as 4.88% in test [1], 5.35% in test [2] and 4.93% in test [3].

On to `Oc1cccc2ccc(Nc3ccccn3)nc12`, for which the values for the inhibition in test [1], in test [2] and in test [3] were 0.94%, 2.29% and -0.77%, respectively.

As for `c1cncc(CCNCc2cccc(-c3csc(-c4nc5ccccc5[nH]4)c3)c2)c1`, the inhibition in test [1] was determined as 4.04%; in test [2], 4.06%; in test [3], 2.64%.

Take `COC(=O)c1ccc2nc(-c3cc(-c4cccc(-c5ccccc5)c4)cnc3N)[nH]c2c1`: the inhibition in test [1] amounted to 5.22%; in test [2], 5.28%; in test [3] it was 4.17%.

Regarding `Cc1[nH]c(C)c(-c2ccc(Oc3ccccc3)cc2)c(=O)c1Br`, the inhibition in test [1] was 1.44%; in test [2] it was 1.17%; in test [3], -0.53%.

By inhibition is commonly meant the drop in the measured response relative to a control, in per cent.
